In ChEMBL document CHEMBL1157539, “Thousands of chemical starting points for antimalarial lead identification” (Nature, 2010) one finds Inhibition data, which are given here for 29 compounds.

What all share (assay type): functional
Test [1] concerns Plasmodium falciparum. Kind of test: GSK_TCMDC: Inhibition of Plasmodium falciparum 3D7 in whole red blood cells, using parasite LDH activity as an index of growth. Test compounds present at 2uM.
Test [2] concerns Plasmodium falciparum. In words: GSK_TCMDC: Inhibition of Plasmodium falciparum Dd2 in whole red blood cells, using parasite LDH activity as an index of growth. Test compounds present at 2uM.
Test [3] concerns HepG2. In words: GSK_TCMDC: Percent inhibition of human HepG2 cell line. Test compounds present at 10uM.

One may read the Inhibition as the change of the read-out against control, counted positive when it falls. Consider `CC(C)(C)C/C=C\c1ccc(C(=O)NCC2CC2)cc1`, for which the values for the Inhibition in test [1], in test [2] and in test [3] were 94%, 88% and 0%, respectively.
For `CCC(C)NS(=O)(=O)c1ccc2nc(Nc3ccc(C)cc3)n([C@H](C)C(C)(C)C)c2c1` (some centres not stated), in that order: 98%, 98% and 2%.
For `COc1cccc(NC(=O)c2cc(C(=O)Nc3cccc(OC)c3)cc([N+](=O)[O-])c2)c1`, in that order: 99%, 61% and 1%.
For `Br.CC[C@H]1CN2CCc3cc(OC)c(OC)cc3[C@@H]2C[C@@H]1CC1=NCCc2c1[nH]c1ccc(OCc3ccccc3)cc21`, in that order: 100%, 89% and 57%.
As to `COc1c(C2CCN(CCCCNC(=O)c3ccc(-c4ccc(Cl)cc4)c(OCC(N)=O)c3)CC2)ccc2c1CCCC2`, the Inhibition is listed as 97% in test [1], 11% in test [2] and 43% in test [3].
For `Clc1ccc2c(N3CCCNCC3)ccnc2c1`, in that order: 100%, 99% and 11%.
With `COc1cccc(CNC(=O)c2cc(CNCc3ccccc3)ccc2-c2cccc(CNCc3ccc(-c4ccccc4)cc3)c2)c1.O=C(O)C(F)(F)F`, the Inhibition in test [1] was 95%; in test [2], 15%; in test [3], 22%.
For `Cc1ccc(NC(=O)c2cn(-c3ccccc3)nc2-c2ccc(F)cc2)cc1[N+](=O)[O-]`, in that order: 92%, 38% and 6%.
For `CC(C)(C)c1ccc(CN2CCCCC(NC(=O)c3cc(-c4ccccc4Cl)cs3)C2)cc1.O=C(O)C(F)(F)F` (configuration not stated), in that order: 100%, 98% and 3%.
For `O=C(Nc1ccc(-n2ccc(C(F)(F)F)n2)cc1)c1cccs1`, in that order: 89%, 67% and 6%.
With `Cc1cc(N2CCCC2)nc(Nc2ccc(NC(=O)C(C)C)cc2)n1`, the Inhibition was found to be 97% in test [1], 36% in test [2] and 40% in test [3].
For `O=C(c1ccccc1NN=C1C(=O)N(c2ccccc2)N=C1c1ccccc1)N1CCOCC1`, in that order: 97%, 2% and 0%.
For `COc1ccc(Nc2nccc(-c3c(-c4cccc(NC(=O)c5c(F)cccc5F)c4)nn4ccccc34)n2)cc1Cl`, in that order: 95%, 71% and 61%.
With `CCCCOc1cc2c(cc1OCC)C(C=Cc1ccc(Cl)cc1Cl)=NCC2.Cl`, the figures for the Inhibition in test [1], in test [2] and in test [3] were 97%, 95% and 0%, respectively.
For `COc1nc(Nc2cccc(C)c2)nc(OC)n1`, in that order: 94%, 0% and 46%.
Regarding `CCc1cc2c3c(N)nc(N)nc3ccc2n1C(C)CC` (configuration not stated), the values for the Inhibition in test [1], in test [2] and in test [3] were 100%, 99% and 73%, respectively.
For `c1ccc2oc(-c3cc4ccncc4cc3OC3CCNCC3)cc2c1`, in that order: 100%, 96% and 11%.
Turning to `COc1ccc(OC)c(Cc2cnc3nc(N)nc(N)c3c2C)c1` [PIRITREXIM], the Inhibition in test [1] is reported as 92%; in test [2], 97%; in test [3], 68%.
For `O=C(/C=C/c1ccc(Cl)c(Cl)c1)NCCCCCN1CCC(NC(=O)Nc2cccc(F)c2)CC1`, in that order: 100%, 6% and 30%.
Turning to `Cc1nn(-c2cccc(Cl)c2)c2c1C(C(=O)c1ccc3c(c1)OCO3)CC(=O)N2` (configuration not stated), the Inhibition in test [1] is given as 98%; in test [2], 95%; in test [3], 5%.
For `CCCCCCCC1CCN(C[C@H](O)c2ccnc3ccc(OC)cc23)CC1.O=C(O)C(=O)O`, in that order: 94%, 81% and 23%.
For `Cc1ccccc1NC(=O)NC1CCN(CCCCCNC(=O)/C=C/c2ccc(Cl)c(Cl)c2)CC1`, in that order: 100%, 20% and 13%.
For `O=C(Nc1ccc2c(c1)CCN2C1CCN(Cc2ccc(C(F)(F)F)cc2F)C1)c1ccco1` (configuration not stated), in that order: 91%, 94% and 9%.
Regarding `CCc1cn2c3c(cc(C(=O)N[C@@H](Cc4ccccc4)[C@H](O)CNC4CCOCC4)cc13)N(C)S(=O)(=O)C2.O=CO`, the Inhibition in test [1] is listed as 99%; in test [2] it was 98%; in test [3], 13%.
For `COc1cc2nc(Cl)nc(Nc3ccncc3)c2cc1OC.Cl`, in that order: 86%, 33% and 11%.
For `Cc1cc(O)nc(NC#N)n1`, in that order: 99%, 3% and 8%.
For `COCC(=O)N(Cc1ccccc1-c1cccc(CNCc2ccc3c(c2)OCO3)c1)C1CCN(Cc2ccccc2)CC1.O=C(O)C(F)(F)F`, in that order: 94%, 72% and 33%.
For `CCCCCCCCCN1CC[C@@H](CCCc2ccnc3ccc(O)cc23)[C@@H](CC)C1.O=C(O)C(=O)O`, the Inhibition is on record as 83% in test [1], 59% in test [2] and 58% in test [3].
In the case of `Cl.O=C(Nc1cc(Cl)cc(Cl)c1)Nc1ccnc2ccccc12`, the Inhibition was determined as 96% in test [1], 65% in test [2] and 15% in test [3].
